Screens as filed in PubChem.
FBPA Giardia inh: blocks Giardia fructose-bisphosphate aldolase activity; AID 2451; purified Giardia FBPA; 0.71% of 290,000 active; Potency, µM (doses to about 59.6 µM), actives largely listed as inhibitors; A8B2U2; also: nearly all actives have a fitted effect of over 55% in size
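Giardia FBPA (40 nM reagent) was preincubated 10 min at RT with compound (up to 57.5 uM final), then substrate plus GAPDH/TPI/NAD/arsenate coupling system with diaphorase/resazurin was added; resorufin fluorescence (525/598 nm) was read after 20 min.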
AmpC inh no detg: AmpC beta-lactamase inhibition without detergent; P00811; AmpC nitrocefin hydrolysis, absorbance 480 nm, 0.0001% Triton; Potency, µM (titrated, usually from 57.1 µM), most hits filed as inhibitors; 0.52% of 330,000 active; also: nearly all actives have a fitted effect of over 20% in size
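20 mM phosphate pH 7.0 + 0.01% (detergent screen) or 0.0001% Triton X-100; 5.3 nM AmpC reagent; cpd preinc 15 min RT; nitrocefin (800 uM stock) to start; A480 q20 s × 4 min; Activity was normalised to no-enzyme and no-compound control wells.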
Tb PYK inh: T. brucei pyruvate kinase inhibition; Q57TT1; TbPYK enzyme, Kinase-Glo Plus ATP luminescence, 45 min; Potency, µM (highest dose often 76.8 µM), usual class: inhibitors; 0.12% of 410,000 active; AID 624173; also: nearly all actives have a fitted effect of over 50% in size
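Assay buffer: 50 mM TEA pH 7.2, 100 mM KCl, 10 mM MgCl2, 0.05% BSA, 0.01% Tween-20. Pyruvate kinase from T. brucei plus substrate met compound, then ADP (130 uM final). Luminescence was read post 45 min RT.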
RE007 growth inh: less growth of the S. pombe RE007 Vpr strain | 0.21% of 360,000 active | Potency, µM (titrated, usually from 92.2 µM), usual class: inhibitors | S. pombe RE007 Vpr strain, BacTiter-Glo ATP luminescence, 24 h; active = well fitted falling curve with a large enough effect; inconclusive = small, poorly fitted or top-dose-only effect; inactive = no such curve, though single readings can be large or run the other way; also: nearly all actives have a fitted effect of over 50% in size
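Fission yeast RE007 carrying one integrated HIV-1 vpr copy, seeded at OD 0.01 in PMG+AL medium with 23 nL pinned compound. Grown 24 h at 30 degrees; viability read by BacTiter-Glo luminescence after 5 min.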
AmpC inh detg: blocks E. coli AmpC beta-lactamase in detergent assay; P00811; AID 485294; Potency, µM (doses to about 114 µM), hits mostly inhibitors; 0.041% of 370,000 active; AmpC hydrolysis of nitrocefin, absorbance 480 nm, 0.01% Triton; also: nearly all actives have a fitted effect of over 25% in size
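AmpC (5.3 nM in the dispensed reagent) in 20 mM phosphate pH 7.0 with 0.01% (detergent screen) or 0.0001% Triton X-100 was preincubated with compounds for 15 min at room temperature. Nitrocefin was then added from an 800 uM solution, and hydrolysis was followed at 480 nm.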
LmPK inh: LmPK (Leishmania mexicana) enzyme inhibition; 0.37% of 290,000 active; AID 1721; Q27686; purified LmPK, Kinase-Glo ATP luminescence, 1 h; Potency, µM (titrated, usually from 57.5 µM), hits mostly inhibitors
Target sequence (Q27686 whole entry, looked up): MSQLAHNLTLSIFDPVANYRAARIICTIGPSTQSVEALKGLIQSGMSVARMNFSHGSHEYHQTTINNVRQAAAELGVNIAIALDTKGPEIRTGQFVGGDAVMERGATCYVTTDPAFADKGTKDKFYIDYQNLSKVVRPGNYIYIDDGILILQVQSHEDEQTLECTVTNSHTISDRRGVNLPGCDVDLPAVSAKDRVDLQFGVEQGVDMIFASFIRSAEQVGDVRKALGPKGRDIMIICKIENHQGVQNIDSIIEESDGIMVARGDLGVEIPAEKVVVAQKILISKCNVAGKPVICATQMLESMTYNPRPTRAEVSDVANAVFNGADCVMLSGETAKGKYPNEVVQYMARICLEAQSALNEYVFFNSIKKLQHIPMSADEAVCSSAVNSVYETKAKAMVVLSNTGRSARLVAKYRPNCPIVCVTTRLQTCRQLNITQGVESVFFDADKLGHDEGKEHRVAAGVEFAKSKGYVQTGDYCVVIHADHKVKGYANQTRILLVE
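In 50 mM imidazole pH 7.2 with 7 mM MgCl2, LmPK (0.1 nM) turned over PEP (0.5 mM) and ADP (0.1 mM) for 1 h at room temperature. Luciferase read-out of ATP.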
Numbers stand for hits; 0 = inactive; ? = inconclusive; - = no result shown. Most compounds without a hit are left out; they make up all but 1.4% or so of the library. Unless noted, calls follow the shape of the dose curve; as a rule, active = well fitted curve in the direction sought with a large enough effect; inconclusive = small, poorly fitted or top-dose-only effect, or another doubt; inactive = no such curve, though single readings can be large; an effect the other way counts as inactive or inconclusive.

SMILES	FBPA Giardia inh	AmpC inh no detg	Tb PYK inh	RE007 growth inh	AmpC inh detg	LmPK inh
O=C1[C@@H]2[C@@H](CN3CN(c4ccccc4)N=C(c4ccccc4)[C@@]23c2ccccc2)C(=O)N1c1ccccc1	-	-	0	40µM	-	-
Cc1cccc(C)c1OCC(=O)OC/C(O)=C(\C#N)c1nc2ccccc2[nH]1	0	0	0	0	0	0
CCCCOC(=O)c1[nH]c2c(c1C)C(=O)CC(c1cc(OC)c(OC)c(OC)c1)C2 (stereo not drawn)	0	31.6µM	0	0	?	0
CCOc1ccc(OCC)c(NC(=O)CCC(=O)N2CCOc3ccccc32)c1	-	-	0	-	0	-
Cc1ccc(C(=O)OCC(=O)NCc2ccccc2)cc1S(=O)(=O)N1CCCCC1	-	0	0	0	0	-
CCCCn1c(-c2csc(CCC)c2)n[nH]c1=S	0	0	?	0	0	22µM
O=C(OCn1ncc(Cl)c(Cl)c1=O)c1ccc(F)cc1	0	0	-	-	0	0
FC(F)(F)c1ccccc1-n1c(-c2cnccn2)n[nH]c1=S	?	0	?	0	0	?
Cc1c(C(=O)O)c(O)cc2c1C(=O)c1c(O)c([C@H]3O[C@H](CO)[C@@H](O)[C@H](O)[C@H]3O)c(O)c(O)c1C2=O	18µM	-	0	-	-	-
Nn1c(-c2ccco2)n[nH]c1=S	?	0	0	0	0	0
Cc1c(C(=O)N(Cc2ccc(N(C)C)cc2)CC2CCCO2)oc2ccc(Br)cc12 (stereo not drawn)	-	-	0	-	0	-
CCOc1ccccc1NC(=O)Cn1nc(-c2ccco2)ccc1=O	0	0	0	0	0	0
S=c1[nH]nc(-c2ccco2)n1C1CCCCC1	0	0	?	0	?	25µM
CN(CC(=O)Nc1ccc(F)cc1)C(=O)COc1ccccc1Cc1ccccc1	-	35µM	0	0	0	-
Cc1ccc(C(=O)NNC(=O)c2ccccc2O)cc1S(=O)(=O)N1CCCCC1	-	8.9µM	0	0	?	-
Cc1c(C(=O)Oc2cccc3cccnc23)oc2ccccc12	?	0	0	40µM	0	0
S=c1[nH]nc(-c2cccnc2)n1-c1ccccc1	0	0	?	0	0	0
Cc1cc(Cl)c(S(=O)(=O)Nc2ccon2)cc1OCC(=O)NC1CCCCC1	0	0.22µM	0	0	0	0
Cc1cc(C)cc(C(=O)Nc2ccc(-c3nc4ncccc4o3)cc2)c1	-	-	0	-	0	-
O=S(=O)(Nc1cccc(-c2ccc(N3CCCCCC3)nn2)c1)c1ccccc1Cl	-	2.51µM	0	0	0	0
Cc1ccc(S(=O)(=O)N/N=C/c2c[nH]c3ccccc23)cc1	0	0	0	0	0	0
Cc1ccc(NC(=S)NC2CCSc3ccccc32)cc1C (stereo not drawn)	-	11.2µM	0	0	0	0
COc1ccccc1-c1nc(N)n[nH]1	0	0	0	0	0	0
COc1ccc2c(c1OC)C(=O)N(c1cccc(C)c1)C2=O	0	0	0	0	0	0
COc1ccc(CNc2nc(-c3ccc(C(=O)N(C)C)cc3)nc3ccccc23)c(OC)c1	0	-	-	-	-	-
SMILES	FBPA Giardia inh	AmpC inh no detg	Tb PYK inh	RE007 growth inh	AmpC inh detg	LmPK inh
COc1cccc(NC(=O)C2CCCN(c3nnc(-n4c(C)ccc4C)s3)C2)c1 (stereo not drawn)	-	-	0	-	0	-
COc1ccc(CNc2nc(-c3ccc(N(C)C)cc3)nc3ccccc23)c(OC)c1	17.7µM	-	-	-	-	-
COc1cc(OC)c(N(C)C(=O)C2CCCN(c3ncnc4c3nc3n4CCCCC3)C2)cc1Cl (stereo not drawn)	-	-	0	-	0	-
CCCCn1c(-c2cc(Cl)ccc2OC)n[nH]c1=S	0	-	?	0	0	13µM
CCS(=O)(=O)N1CCc2cc(C(=O)Nc3ccc(OC)c(Cl)c3)ccc21	-	-	0	-	0	-
S=c1[nH]nc(-c2ccco2)n1-c1ccc(Cl)cc1	0	0	?	0	0	18µM
O=C(N/N=C/c1cccc(C(F)(F)F)c1)c1cc2c(s1)-c1ccccc1CC2	0	0.159µM	0	0	0	0
CCC(Sc1nc2c(sc3ccccc32)c(=O)n1CCc1ccc(OC)c(OC)c1)C(=O)N(CC)CC (stereo not drawn)	-	-	0	-	0	-
CCc1nc(SC)ncc1C(=O)N1CCN(c2cc(C)ccc2C)CC1	-	-	0	-	0	-
COc1ccccc1-n1c(-c2cccnc2)n[nH]c1=S	0	0	?	0	0	14.1µM
O=C(OCn1ncc(Cl)c(Cl)c1=O)c1ccccc1Cl	0	0	0	45µM	?	0
